# Compound activity (PubChem)
# The entries come from a sample that favours hits as a whole.
# KDM5B inh = KDM5B demethylase inhibition; Potency, µM (titrated, usually from 57.7 µM), usual class: inhibitors; hit rate 2.6% among 220,000; KDM5B demethylase, FDH-coupled NADH fluorescence (FDH is formaldehyde dehydrogenase); Q9UGL1; AID 1347165; active means well fitted inhibition curve with a large enough effect; further: 0% is about no effect; nearly all actives have a fitted effect of over 70% in size
# Target sequence (Q9UGL1 whole entry, looked up): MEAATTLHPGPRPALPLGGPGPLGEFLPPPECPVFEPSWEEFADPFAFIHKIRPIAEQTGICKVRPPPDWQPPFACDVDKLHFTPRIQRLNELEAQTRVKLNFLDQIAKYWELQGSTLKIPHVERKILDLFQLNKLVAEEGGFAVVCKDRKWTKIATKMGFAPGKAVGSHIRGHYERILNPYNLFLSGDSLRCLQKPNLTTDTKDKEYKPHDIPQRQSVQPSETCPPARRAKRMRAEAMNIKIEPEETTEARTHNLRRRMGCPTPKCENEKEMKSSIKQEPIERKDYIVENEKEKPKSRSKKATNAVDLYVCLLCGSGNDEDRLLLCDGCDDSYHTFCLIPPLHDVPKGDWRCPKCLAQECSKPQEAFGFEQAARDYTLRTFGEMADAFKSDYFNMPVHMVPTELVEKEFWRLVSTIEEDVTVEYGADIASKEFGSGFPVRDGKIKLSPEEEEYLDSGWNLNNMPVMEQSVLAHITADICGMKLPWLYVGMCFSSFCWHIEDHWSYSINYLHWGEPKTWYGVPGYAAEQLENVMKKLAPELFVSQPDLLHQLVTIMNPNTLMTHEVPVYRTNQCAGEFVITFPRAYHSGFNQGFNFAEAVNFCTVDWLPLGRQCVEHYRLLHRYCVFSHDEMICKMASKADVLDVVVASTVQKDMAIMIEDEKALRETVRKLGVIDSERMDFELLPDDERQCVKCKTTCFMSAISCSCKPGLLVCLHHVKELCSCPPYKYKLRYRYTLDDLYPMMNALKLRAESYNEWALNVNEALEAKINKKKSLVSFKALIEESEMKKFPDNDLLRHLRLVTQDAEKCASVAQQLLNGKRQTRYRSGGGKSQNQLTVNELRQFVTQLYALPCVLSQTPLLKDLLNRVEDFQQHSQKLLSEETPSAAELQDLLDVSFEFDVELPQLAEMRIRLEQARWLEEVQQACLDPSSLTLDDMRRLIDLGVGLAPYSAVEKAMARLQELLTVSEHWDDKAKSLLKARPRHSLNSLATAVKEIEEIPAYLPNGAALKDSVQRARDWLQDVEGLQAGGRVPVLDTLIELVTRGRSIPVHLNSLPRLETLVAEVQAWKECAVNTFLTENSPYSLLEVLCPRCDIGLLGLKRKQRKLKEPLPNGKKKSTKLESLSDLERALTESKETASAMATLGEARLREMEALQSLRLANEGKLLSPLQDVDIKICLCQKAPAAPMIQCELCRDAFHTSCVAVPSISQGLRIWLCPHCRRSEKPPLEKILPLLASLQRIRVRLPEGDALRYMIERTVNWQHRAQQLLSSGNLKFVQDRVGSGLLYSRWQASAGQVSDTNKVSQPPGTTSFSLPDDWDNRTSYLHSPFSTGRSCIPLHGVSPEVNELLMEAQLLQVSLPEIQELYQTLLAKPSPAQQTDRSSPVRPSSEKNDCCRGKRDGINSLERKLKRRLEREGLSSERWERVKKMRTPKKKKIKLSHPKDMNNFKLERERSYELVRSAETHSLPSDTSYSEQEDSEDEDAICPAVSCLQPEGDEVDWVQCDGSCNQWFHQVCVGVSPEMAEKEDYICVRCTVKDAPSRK
#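 Coupled FDH/NAD⁺ fluorescence readout. KDM5BΔAP 200 nM final; compound titration, 10 min RT preincubation; substrate mix 12.5 µM H3K4me3, 25 µM 2-OG, 50 µM Fe(II), 100 µM ascorbate, 0.25 mM NAD⁺, 0.25 U/mL FDH; ΔRFU over 30 min.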
# * hit, by the source's call; i = inactive; ! = not active in a repeat. Potency means the concentration at half of the fitted maximal effect.
SMILES,KDM5B inh
O=C1Nc2ccc(-c3ccc(F)cc3F)cc2C(=O)N2C[C@H](O)C[C@@H]12,i
COc1cccc(CN2CC[C@H](c3nc4ccccc4[nH]3)C2)c1,i
O=C1N[C@H](CC(=O)N2CCN(c3ccccn3)CC2)C(=O)Nc2ccccc21,28µM*
O=c1ncn(Cc2ccccc2)c2ccc(NCCOc3ccccc3)nc12,35µM*
O=C(/C=C/c1ccccc1F)N1CCN(c2ccccn2)CC1,i
CC(NC(=O)c1cccc(CS(C)=O)c1)c1ccccc1 (centres undefined),i
Cc1ccccc1-c1noc(-c2ccccc2OCC(=O)Nc2cccc([N+](=O)[O-])c2)n1,i
Cc1ccc(-n2cc(CNC(C)c3cnn(C)c3C)c(-c3ccc(F)cc3)n2)cc1 (centres undefined),i
COCCN1CC(CO)C2(CCN(Cc3sccc3C)CC2)C1 (centres undefined),i
CCN1CCN(c2ccc(NS(=O)(=O)c3c(C)nc4sccn4c3=O)cc2Cl)CC1,i
O=C(NCc1ccc(N2CCCC2)nc1)c1ccc(F)cc1,i
Cc1ccc2c(C)nc(Nc3nc(C(C)C)cc(=O)[nH]3)nc2c1,i
CCc1nc(-c2c3n(c(=O)n(CC(=O)Nc4cccc(F)c4)c2=O)CCCC3)no1,i
COc1ccc([C@H]2CN(C(=O)c3nc(N)nc4c3CCCC4)C[C@@H]2N)cc1,22µM*
CCc1ccc(NC(=O)CN2C(=O)CCSc3ccccc32)cc1,i
Cc1ccc(CNC(=O)C2CCc3nc(N4CCN(C(=O)C(C)C)CC4)sc3C2)o1 (centres undefined),i
CCOCCCNC(=O)c1c(C)noc1-c1ccc(OC)cc1,i
Cc1ccc(F)c(C(=O)N[C@H](C2CCNCC2)C2CC(O)C2)c1Cl (some centres undefined),i
c1ccc(-c2csc3ncnc(NCc4ccccn4)c23)cc1,i
CC(C)(C)c1cc(C(=O)OCC(=O)NC(c2ccccc2)c2ccccc2)cc(C(C)(C)C)c1,i
COc1ccc(-c2nc3c(c(=O)[nH]2)CCN(C(=O)Nc2ccccc2Cl)C3)cc1,i
CC(C)CNC(=O)N1CCC(c2noc(-c3ccccc3)n2)C1 (centres undefined),i
CC(=O)Nc1cccc(-c2nc(-c3c(C)noc3C)cc3cc(C)oc23)c1,35µM*
COCC(=O)Nc1nc2c(s1)C[C@@H]1[C@](C)(CO)[C@H](O)CC[C@@]1(C)[C@@H]2CC(=O)N1CCOCC1,i
O=C1NCc2ccccc2CC12CCN(Cc1cccc(OC(F)(F)F)c1)C2 (centres undefined),i
SMILES,KDM5B inh
Cc1ccc(C(=O)N[C@@H]2C=C(C(=O)N[C@@H](CCS(C)(=O)=O)C(N)=O)C[C@@H](O)[C@@H]2O)cc1,i
O=C(Nc1cccc(-c2nc3ccccc3o2)c1)c1ccc(Cl)c([N+](=O)[O-])c1,i
CC1=C(C(=O)OC2CCCC2)C(c2c(F)cccc2Cl)CC(=O)N1 (centres undefined),i
N#Cc1ccc(OCc2noc(-c3ccsc3)n2)cc1,i
COc1ccc(CN2C(=O)[C@@H]3C[C@@H](O)CN3C3(CN(CC(C)C)C3)C2=O)cc1,i
COc1ccc(-c2nc(C3CC3)nc3c2CCN([S+](=O)([O-])c2cccc(OC)c2)CC3)cc1,i
COC(=O)CNC(=O)c1nc(-c2ccccc2OC)c2cnccn12,100µM*
COc1cccc2sc(NC(=O)c3ccc4c(c3)OCCN(C3CCC3)C4)nc12,35µM*
Cc1ccnn1CC(=O)NCc1cccnc1Oc1cccc(C(F)(F)F)c1,i
CC(=O)N1CCc2cc(C(=O)C(C)n3nnc(-c4ccccc4)n3)ccc21 (centres undefined),i
CC(C)CNC(=O)COc1cc(O)c2c(=O)cc(-c3ccccc3)oc2c1,i
Cc1nn(-c2ccccc2)nc1C(=O)N[C@H](C)c1onc(C)c1C(=O)O,32µM*
COCC(C)NC(=O)C1CCN(S(=O)(=O)Cc2ccc(Cl)cc2)CC1 (centres undefined),i
Cc1c(C(=O)N2CCCC(C(F)(F)F)C2)sc2cccc(F)c12 (centres undefined),i
COc1ccc(-c2noc(-c3nnn4c3COC(c3ccc(Cl)cc3)C4)n2)cc1F (centres undefined),i
O=C1CN(C(=O)c2cnc3ccccn3c2=O)CCN1Cc1ccc(F)cc1,28µM*
Cc1cccc(S(=O)(=O)N2C[C@@H](F)C[C@H]2C(=O)N2CCCCC2)c1,i
Cn1ccc2c(C(=O)NCc3cccnc3)nc(-c3cccc(N4CCOCC4)c3)cc21,i
Cc1cc(C)c2c(c1)C(=O)/C(=C\c1ccccc1C)CC2,i
COc1ccc(-c2noc([C@@H]3CCCN3C(=O)c3ccccn3)n2)cc1,i
COc1cc(CCC(=O)N[C@H](C2CCNCC2)C2CC(O)C2)ccc1C (some centres undefined),i
CCOCCN1C(=O)COC[C@@H]1[C@H](O)c1ccc(NC(=O)c2ccc(F)cc2)cc1,i
O=C(Nc1ccc(F)c(F)c1)c1cc(S(=O)(=O)N2CCc3ccccc32)ccc1F,i
COc1ccccc1N1CCCc2ncc(C(=O)NCc3cccc(Cl)c3)cc21,32µM*
CC(C)CCNC(=O)Cn1nc2c(cc1=O)CCCC2,i
SMILES,KDM5B inh
O=C(O)CCCC(=O)N1CCN2C(=O)c3cc(Br)ccc3NC(=O)[C@@H]2C1,i
CC(C)NC(=O)c1cn(C)nc1-c1ccc2c(c1)OCCCO2,i
COc1cc(NC(=O)N2CCCC2c2nncn2C2CCCC2)cc(OC)c1 (centres undefined),i
CC(C)Cc1nn2c(=O)cc(COC(=O)c3ccccc3NC(=O)C3CCCCC3)nc2s1,i
COCCNC(=O)[C@@H]1C[C@H](Oc2ccccc2)CN1C(=O)NC(C)(C)C,i
COc1ccccc1-c1cc(C(=O)Nc2sc3c(c2C#N)CCCC3)no1,i
N#CC1c2ccccc2C=CN1C(=O)c1ccccc1 (centres undefined),i
CN(C)C(=O)c1c(NC(=O)c2ccccc2F)sc2c1CCCC2,i
COc1cccc(-c2cc(C(=O)NCc3c(C)cc(C)[nH]c3=O)c3c(c2)ncn3C)c1OC,i
CC1C(=O)N2CCCc3cc(S(=O)(=O)NCc4ccco4)cc1c32 (centres undefined),i
CCOC(=O)c1cc2c(=O)n3ccccc3nc2n(CC2CCCO2)c1=NC(=O)c1ccccc1OCC (centres undefined),i
CC(=O)Oc1c(-c2ccc(NC(=O)c3ccco3)cc2)c(C2CC2)nn1-c1cccc(C)c1,32µM*
O=C(Cn1c(=O)oc2cc(Cl)ccc21)Nc1cccc(C(F)(F)F)c1,i
O=C(NCc1cccs1)c1cc2ccccc2[nH]1,i
Cc1ccc(-n2c(C3CCN(C(=O)c4ccc(F)cc4)CC3)n[nH]c2=O)cc1,i
CCc1ccc(CNC(=O)c2c(C)oc3ncnc(N4CCOCC4)c23)cc1,i
Cc1ccc(C)c(CC(=O)NCc2cc3n(n2)CCN(C(=O)N(C)C)C3)c1,i
O=C(O)COc1ccc(/C=C2\NC(=O)NC2=O)cc1Br,i
Cc1noc(-c2cccs2)c1C(=O)NC(C)CCc1ccccc1 (centres undefined),28µM*
Cc1cc(C(=O)NCc2ccncc2)sc1C,i
COc1ccccc1C1=NS(=O)(=O)N(C)C(C(=O)Nc2cc(OC)c(OC)c(OC)c2)=C1,i
COc1ccc(-c2ccc3nnc(CNC(=O)Cc4cccc(OC)c4)n3n2)cc1,25µM*
COCCNC(=O)CCc1c(C)nn(-c2cccc(C)c2)c1Oc1ccccc1,i
CC(=O)Nc1ccc(C2(C(=O)N3CCN(c4ccccn4)CC3)CCCCC2)cc1,28µM*
COC1CCN(C(=O)c2cnc3c(c2)N(C(=O)CCc2ccccc2)CCC3)CC1,i
O=C(Cn1nc(-c2ccccc2)c2ccccc2c1=O)NN1CCOCC1,i
CCOC(=O)c1c(C)oc2nc(C)nc(NCCCN3CCN(c4ccc(F)cc4)CC3)c12,i
CN(C)C[C@@H]1CN(S(C)(=O)=O)C[C@H]1NC(=O)c1cccc(C#N)c1,i
